Measurements published in PubChem BioAssay (NCATS).
Inconclusive results are not listed. Entries that show only a call come without a potency. The source made the active and inactive calls. Calls follow the shape of the dose curve; as a rule, active = well fitted inhibition curve with a large enough effect; inconclusive = small, poorly fitted or top-dose-only effect; inactive = no such curve, though single readings can be large or run the other way.

Assay: qHTS assay for measurement of the activity of small molecule inhibitors on Zika virus induced Caspase-3 activity in human iPSC derived neural progenitor cells (hNPCs) (AID 1224857); also: nearly all actives have a fitted effect of over 65% in size
Settings: hNPCs ZIKV-induced caspase-3/7, Caspase-Glo luminescence, 6 h; series mostly up to 45.7 µM
Summary of the method: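 Values are percent inhibition of virus-induced caspase-3/7 signal, scaled between uninfected cells and ZIKV-infected cells. Infection used 2 FFU/cell for 6 h after 1 h compound exposure.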

SMILES	Potency
CC(=O)NCCc1c[nH]c2ccccc12	inactive
O=C(O)[C@@H]1CCN1	inactive
CNCCc1ccc(O)c(O)c1	inactive
CCCN1CCO[C@@H]2c3cc(O)ccc3OC[C@H]21	inactive
COc1ccc(C(c2ccc(OC)cc2)C(Cl)(Cl)Cl)cc1	inactive
O=[N+]([O-])c1cc([N+](=O)[O-])c2ccccc2c1	inactive
CCCCc1ccc(C(=O)O)nc1	inactive
C[N+]1(C)C2CCC1CC(OC(=O)C(CO)c1ccccc1)C2 (stereo unspecified)	inactive
O=C(O)Cc1cnc[nH]1	inactive
CCCCOC(=O)c1ccccc1C(=O)OCc1ccccc1	inactive
Nc1c(Cl)c(Cl)c(Cl)c(Cl)c1Cl	inactive
O=S(=O)(c1ccc(Cl)cc1)c1ccc(Cl)cc1	inactive
NC(CP(=O)(O)O)C(=O)O (stereo unspecified)	inactive
CCC1(CCC(C)C)C(=O)NC(=O)NC1=O	inactive
NC(=NCCC[C@H](N)C(=O)O)N[N+](=O)[O-]	inactive
S=C(NC1CCCCC1)N1CCC(c2cnc[nH]2)CC1	inactive

Assay: qHTS assay for measurement of the activity of small molecule inhibitors on Zika virus induced Caspase-3 activity in human astrocytoma cells (AID 1224859)
Settings: SNB-19 ZIKV-induced caspase-3/7, luminescence, 6 h; series mostly up to 45.7 µM
Summary of the method: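 Compound added 1 h pre-infection; ZIKV 2 FFU/cell on SNB-19 cells, 6 h, 37 C/5% CO2. Caspase-Glo 3/7 luminescence; values as % inhibition of ZIKV-induced caspase activity.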

SMILES	Potency
c1cc2ccc3cccc4ccc(c1)c2c34	inactive
Cc1ccc(Cl)c(O)c1	inactive
CC(=O)NCCc1c[nH]c2ccccc12	inactive
O=C(O)[C@@H]1CCN1	inactive
CNCCc1ccc(O)c(O)c1	inactive
CCCCCCCCCC(CC)c1ccc(S(=O)(=O)O)cc1 (stereo unspecified)	inactive
O=[N+]([O-])c1c2ccccc2cc2ccccc12	inactive
COc1nn(CSP(=S)(OC)OC)c(=O)s1	inactive
CS(=N)(=O)CC[C@H](N)C(=O)O (stereo partly specified)	inactive
CCCN1CCO[C@@H]2c3cc(O)ccc3OC[C@H]21	inactive
COc1ccc(C(c2ccc(OC)cc2)C(Cl)(Cl)Cl)cc1	inactive
CO/C=C(/C(=O)OC)c1ccccc1Oc1cc(Oc2ccccc2C#N)ncn1	inactive
S=C(SSC(=S)N1CCCCC1)N1CCCCC1	inactive
Clc1cnc(Oc2ccc(Oc3ncc(Cl)cc3Cl)cc2)c(Cl)c1	inactive
c1ccc2sc(C3(N4CCCCC4)CCCCC3)cc2c1	inactive
CC[N+]1(CCOC(=O)C(O)(c2ccccc2)c2ccccc2)CCCCC1	inactive
O=[N+]([O-])c1cc([N+](=O)[O-])c2ccccc2c1	inactive
CCCCc1ccc(C(=O)O)nc1	inactive
C[N+]1(C)C2CCC1CC(OC(=O)C(CO)c1ccccc1)C2 (stereo unspecified)	inactive
O=C(O)CCCOc1ccc(Cl)cc1Cl	inactive

SMILES	Potency
O=C(O)c1cc(Oc2ccc(C(F)(F)F)cc2Cl)ccc1[N+](=O)[O-]	inactive
O=C(O)Cc1cnc[nH]1	inactive
CC(C)NCC(O)c1ccc([N+](=O)[O-])cc1 (stereo unspecified)	inactive
CCCCOC(=O)c1ccccc1C(=O)OCc1ccccc1	inactive
CC1(C)CC/C(=C/c2ccc(Cl)cc2)C1(O)Cn1cncn1 (stereo unspecified)	inactive
Nc1ccc(Cl)cc1	inactive
CC(C)Oc1cccc(NC(=O)c2ccccc2C(F)(F)F)c1	inactive
Nc1c(Cl)c(Cl)c(Cl)c(Cl)c1Cl	inactive
NC(=O)CN1CC(O)CC1=O (stereo unspecified)	inactive
O=C(O)CC[N+](=O)[O-]	inactive
CCCN(CCC)C1CCc2ccc(O)cc2C1 (stereo unspecified)	inactive
O=S(=O)(c1ccc(Cl)cc1)c1ccc(Cl)cc1	inactive
NC(CP(=O)(O)O)C(=O)O (stereo unspecified)	inactive
CCC1(CCC(C)C)C(=O)NC(=O)NC1=O	inactive
CN[C@@H](C)[C@H](O)c1ccccc1	inactive
O=S(=O)(O)C(F)(F)C(F)(F)C(F)(F)C(F)(F)F	inactive
Cc1nccc2c1[nH]c1ccccc12	inactive
O=[N+]([O-])c1ccc([As](=O)(O)O)cc1	inactive
NC(=NCCC[C@H](N)C(=O)O)N[N+](=O)[O-]	inactive
S=C(NC1CCCCC1)N1CCC(c2cnc[nH]2)CC1	inactive
